From PubChem BioAssay (NCATS)
Inconclusive results are not listed. Entries that show only a call come without a potency. Active and inactive are the calls of the source. Calls come from the whole dose curve; as a rule, active = well fitted inhibition curve with a large enough effect; inconclusive = small, poorly fitted or top-dose-only effect; inactive = no such curve, though single readings can be large or run the other way.

Target: Retinaldehyde dehydrogenase 3 (Homo sapiens) (UniProt P47895)
Test: qHTS for Inhibitors of the Aldehyde Dehydrogenase Family (ALDH1A3) Primary screen (AID 2061315)
Settings: ALDH inhibition qHTS; series mostly up to 56 µM

**Q.** Which Potency does the source give for `Cc1ccc(-c2cc(C(=O)Nc3ccc(S(N)(=O)=O)cc3)c3ccccc3n2)cc1C` here?
**A.** inactive

**Q.** With `CC(C)(C)NC(=O)Nc1nnc(-c2ccncc2)s1` as the compound, how does the Potency read?
**A.** inactive

**Q.** With `CCOc1ccc(CCNC(=O)C2(c3ccccc3)CC2)cc1OCC` as the compound, how does the Potency read?
**A.** inactive

**Q.** How did the Potency turn out when `Cc1ccc(NS(=O)(=O)c2ccc3ccccc3c2)cc1C` was run?
**A.** inactive

**Q.** How did the Potency turn out when `COc1ccc(S(=O)(=O)NC2CCN(C#N)CC2)cc1` was run?
**A.** inactive

**Q.** `O=C(N1CCc2cc([S+](=O)([O-])N3CCN([S+](=O)([O-])c4c(F)cccc4F)CC3)ccc2C1)C(F)(F)F` was tested. Which Potency did it give?
**A.** inactive

**Q.** `COc1ccc(-c2nc3ccc(Cl)cc3c(=O)n2Cc2ccccc2)cc1COc1ccc(NC(C)=O)cc1` was tested. Which Potency did it give?
**A.** inactive

**Q.** With `COc1cccc(C2c3c(ncn(-c4ccc(C(C)(C)C)cc4)c3=N)Oc3ccc4ccccc4c32)c1` (stereo not given) as the compound, how does the Potency read?
**A.** inactive

**Q.** Which Potency does the source give for `COCCN(CCOC)c1nc(C)nc2c1nc(-c1ccccc1)n2CC1CCN(C)CC1` here?
**A.** inactive

**Q.** For `Cc1noc(C)c1-c1ccc2ncnc(NCc3ccccc3C(F)(F)F)c2c1`, which Potency is on record?
**A.** inactive

**Q.** How did the Potency turn out when `Clc1ccccc1CSc1nc2ncc(Br)cc2[nH]1` was run?
**A.** inactive

**Q.** `CC1=CC(=O)C2C(C)(C)CCCC2(C)C12CCC1(COC(=O)C1)O2` (stereo not given) was tested. Which Potency did it give?
**A.** inactive

**Q.** `N#Cc1cccc(-c2ccc(CNc3nc(-c4ccccc4C(F)(F)F)nc4ccccc34)cc2)c1` was tested. Which Potency did it give?
**A.** inactive

**Q.** Which Potency does the source give for `Cc1nc(NCc2ccccc2)c2nc(-c3ccccc3)n(CCN3CCCC3)c2n1` here?
**A.** inactive

**Q.** `COc1ccc(C2c3c(n(CCCc4ccccc4)cnc3=N)Oc3ccc4ccccc4c32)cc1OC` (stereo not given) was tested. Which Potency did it give?
**A.** inactive

**Q.** `Cc1ccc(OCCn2c(CCNC(=O)Cc3cccc(F)c3)nc3ccccc32)cc1` was tested. Which Potency did it give?
**A.** inactive

**Q.** For `Fc1cc(F)cc(Nc2nc(NC3CCCC3)nc(C3CO3)n2)c1` (stereo not given), which Potency is on record?
**A.** inactive

**Q.** Which Potency does the source give for `Cc1ccc(C(=O)Nc2ccc(S(=O)(=O)Nc3nccs3)cc2)cc1C` here?
**A.** inactive

**Q.** For `CS(=O)(=O)c1ccc(C(=O)OCC(=O)N2CCOCC2)cc1[N+](=O)[O-]`, which Potency is on record?
**A.** inactive

**Q.** Which Potency does the source give for `COc1cc(NS(=O)(=O)c2ccc(C)cc2)cc(C(=O)Nc2nc(-c3ccccc3)cs2)c1` here?
**A.** inactive

**Q.** `FC(F)(F)c1ccccc1-c1nc2c(c(NCc3ccc(-c4cccnc4)cc3)n1)CCC2` was tested. Which Potency did it give?
**A.** inactive

**Q.** For `C=C(C)c1cc2c(s1)c1cnn(Cc3ccccc3F)c(=O)c1n2C`, which Potency is on record?
**A.** inactive

**Q.** Which Potency does the source give for `Cc1ccc(C(=O)Nc2ccc(N3CCCCC3)cc2)cc1` here?
**A.** inactive

**Q.** For `Cc1cc(NS(=O)(=O)c2ccc(NC(=O)Cc3ccc4ccccc4c3)cc2)no1`, which Potency is on record?
**A.** inactive

**Q.** For `Cc1cc2c(s1)c1cnn(Cc3ccccc3F)c(=O)c1n2Cc1ccccc1F`, which Potency is on record?
**A.** inactive

**Q.** How did the Potency turn out when `COc1ccccc1C1=Nn2c(nnc2-c2cccc(OC)c2OC)SC1` was run?
**A.** inactive

**Q.** With `Cc1cc(C)nc(NC(=S)N2CCN(c3ccc(N4CCCC4)nn3)CC2)c1` as the compound, how does the Potency read?
**A.** inactive

**Q.** How did the Potency turn out when `Cc1cc2c(s1)c1cnn(Cc3ccc(F)c(F)c3F)c(=O)c1n2C` was run?
**A.** inactive

**Q.** Which Potency does the source give for `Cc1ccc(S(=O)(=O)Nc2cc([N+](=O)[O-])ccc2C(=O)Nc2nc(-c3ccccc3)cs2)cc1` here?
**A.** inactive

**Q.** With `Cc1cccc(CNc2ccnc(-c3cccc(C(F)(F)F)c3)n2)c1` as the compound, how does the Potency read?
**A.** inactive

**Q.** How did the Potency turn out when `CCCC1CCN(C(=O)CC(c2ccc3c(c2)OCO3)c2c(O)cc(OC)cc2OC)C1` (stereo not given) was run?
**A.** inactive

**Q.** How did the Potency turn out when `Cc1cnc(-c2ccccc2C(C)C)nc1NCC1CCN(C2COC2)CC1` was run?
**A.** inactive

**Q.** `O=C1CCCC2=C1C(c1ccncc1Cl)N=C(Nc1nc3ccccc3o1)N2` (stereo not given) was tested. Which Potency did it give?
**A.** inactive

**Q.** For `Cc1cc(-c2cc(O)ccc2Cl)cc2nnc(Nc3ccc(OCCN4CCCC4)cc3)nc12`, which Potency is on record?
**A.** inactive

**Q.** Which Potency does the source give for `Cc1cc(C)n2ncc(C(=O)Nc3ccc4c(c3)OCCO4)c2n1` here?
**A.** inactive

**Q.** `COc1ccc([S+](=O)([O-])N2CCCN([S+](=O)([O-])c3ccc(OC)c(N)c3)CC2)cc1N` was tested. Which Potency did it give?
**A.** inactive

**Q.** `O=C1CCc2cc(S(=O)(=O)Nc3cccc(B(O)O)c3)ccc2N1` was tested. Which Potency did it give?
**A.** inactive

**Q.** For `COc1ccc(C(=O)N(Cc2ccccc2)Cc2ccccc2)c(O)c1`, which Potency is on record?
**A.** inactive

**Q.** `CC1CC1C(=O)Nc1ccc([S+](=O)([O-])Nc2nccs2)cc1` (stereo not given) was tested. Which Potency did it give?
**A.** inactive

**Q.** `O=C(OCC#CCSc1nnc(-c2ccc3ccccc3c2)o1)c1cccc(F)c1` was tested. Which Potency did it give?
**A.** inactive
